Results on 28 compounds are retold here after PubChem BioAssay (NCI).

Test systems include T-47D breast; MDA-MB-435 melanoma; SW-620 colon; HCT-116 colon; HCC-2998 colon; KM12 colon; MCF7 breast; BT-549 breast.
Holding throughout (experiment): NCI-60 one-dose screen, 48 h (100 = growth as untreated, 0 = no growth, -100 = all killed)
What all share (conditions): 10 µM unless noted

About 83,000 compounds went through this panel and 20% of them were active in at least one assay; those are over-represented in the sample as a whole.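 For each line, cells grew in 96-well plates with the test compound present at a single concentration for 48 hours.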 A number with no mark means an inactive call. Activity calls are given as the source filed them. The calls were made as follows: active = growth percent below 10; inactive = the rest.

`COc1cc(/C=C2\CCCC3=C2N=C2SC(C)=NN2C3c2cc(OC)c(OC)c(OC)c2)cc(OC)c1OC` (stereo not drawn): the growth is 37.6% in the assay on T-47D breast; -63.9% (active) with MDA-MB-435 melanoma; 10.3% in the assay with SW-620 colon; -71.6% (active) in the assay on HCT-116 colon; 55.4% in the assay with HCC-2998 colon; -37.8% (active) in the assay on KM12 colon.
As to `O=C(/C=C/CN1CCCCC1)Nc1cc2c(Nc3ccc(F)c(Cl)c3F)ncnc2cc1OCCOC(F)F`, the growth in the assay with T-47D breast is -1.83% (active); in the assay with MDA-MB-435 melanoma, 8.14% (active); with SW-620 colon, 10.3%; with MCF7 breast it was 17.6%; in the assay with HCT-116 colon, 6.6% (active); with HCC-2998 colon it was 40.6%. Further, the growth in the assay with KM12 colon is 36.5%.
Consider `COc1ccc2c(c1)C(=O)/C(=C/c1ccc(O)cc1)O2`, for which the growth in the assay with T-47D breast was 59.8%; in the assay on MDA-MB-435 melanoma, 93.2%; in the assay with SW-620 colon, 9.11% (active); in the assay on MCF7 breast, 22.8%; in the assay with HCT-116 colon, 8.95% (active); with HCC-2998 colon it was 114%. The growth with KM12 colon was 101%.
For the compound `O=[N+]([O-])c1cccc(-c2cc(-c3cc(Br)ccc3O)[nH]n2)c1`, the growth with T-47D breast is 21.1%; in the assay with MDA-MB-435 melanoma, 13.5%; with SW-620 colon it was 28.1%; in the assay with MCF7 breast it was 6.17% (active); in the assay on HCT-116 colon it was 13.5%; with HCC-2998 colon it was 43.7%. The growth in the assay on KM12 colon was 12.5%.
As for `COc1ccc([N+](=O)[O-])c(/C=C/C(=O)c2ccccn2)c1`, the growth in the assay with T-47D breast is 91.8%; with MDA-MB-435 melanoma, 94.5%; in the assay with SW-620 colon, 16.9%; in the assay on MCF7 breast, 67%; in the assay with HCT-116 colon, 1.9% (active); with HCC-2998 colon, 120%. The growth with KM12 colon is 84.5%.
`CC/C(=C(\c1ccc(O)cc1)c1ccc(OCCN(C)CCN(C)C(=O)CCC(=O)c2c(C)[nH]c(/C=C3\N=C(c4ccc[nH]4)C=C3OC)c2C)cc1)c1ccccc1`: the growth is 69.3% in the assay on T-47D breast; 63.8% in the assay on MDA-MB-435 melanoma; 66.2% in the assay on SW-620 colon; 34.3% in the assay with MCF7 breast; 92.2% with HCC-2998 colon; 42.4% with KM12 colon.
`O=c1[nH]c(-c2cn(-c3ccc(Cl)cc3)nn2)nc2ccccc12`: the growth in the assay with T-47D breast was 54.4%; in the assay on MDA-MB-435 melanoma, 77.2%; in the assay on SW-620 colon, 94.4%; in the assay on MCF7 breast, 99.8%; in the assay with HCT-116 colon, 52%; in the assay on HCC-2998 colon, 90%. For the same compound, the growth in the assay with KM12 colon is 84.7%.
For `O=C(CSc1nc(-c2ccc(Cl)cc2)cn1-c1ccc(Cl)cc1)c1ccc(Br)cc1`, the growth is 69.6% in the assay on T-47D breast; 91.5% in the assay with MDA-MB-435 melanoma; 89.3% in the assay with SW-620 colon; 83.9% in the assay on MCF7 breast; 43.9% in the assay with HCT-116 colon; 88.5% in the assay with KM12 colon.
On to `Cc1nc(Nc2cccnc2)sc1C(=O)/C=C/c1ccc(F)cc1`, for which the growth in the assay with T-47D breast is 30.2%; with MDA-MB-435 melanoma, 2.86% (active); in the assay with SW-620 colon it was 9.84% (active); with MCF7 breast, 14.2%; with HCT-116 colon it was 3.7% (active); in the assay with HCC-2998 colon it was 83.4%. Moreover, in the assay with KM12 colon, the growth was 11.3%.
Regarding `O=C(N/N=C/c1c(Cl)cccc1Cl)c1ccccc1Nc1ccnc(C(F)(F)F)c1`, the growth was 51.8% in the assay on T-47D breast; 82.9% with MDA-MB-435 melanoma; 86.3% in the assay with SW-620 colon; 46% in the assay on MCF7 breast; 71.5% in the assay with HCC-2998 colon; 74.7% in the assay with KM12 colon.
Consider `O=C(c1ccncc1)N1N=C(c2ccc(Cl)cc2)CC1c1c[nH]c2ccccc12` (stereo not drawn), for which the growth with T-47D breast was 74.8%; in the assay on MDA-MB-435 melanoma it was 99.9%; in the assay with SW-620 colon, 96%; with MCF7 breast it was 70.2%; with HCT-116 colon it was 94.3%; in the assay with HCC-2998 colon it was 105%. The growth in the assay on KM12 colon is 96.8%.
For `COc1ccc(/C=C2\Oc3cc(OCCN4CCCC4)ccc3C2=O)c(OC)c1`, the growth is 94.2% with BT-549 breast; 94.3% in the assay with MDA-MB-435 melanoma; 79.2% in the assay with SW-620 colon; 85.1% in the assay with MCF7 breast; 41.3% in the assay on HCT-116 colon; 98.2% in the assay on HCC-2998 colon. In the assay with KM12 colon, the growth is 74.3%.
As for `CCCCCCCCCCn1cc[n+](C)c1`, the growth was 24.6% in the assay on T-47D breast; 7.98% (active) in the assay on MDA-MB-435 melanoma; 44.1% in the assay on SW-620 colon; 3.94% (active) with MCF7 breast; 17.6% in the assay on HCT-116 colon; 31.1% in the assay on HCC-2998 colon. Also, the growth with KM12 colon is 14%.
For the compound `CCCCC(N)(C(=O)O)C1CCCC1` (stereo not drawn), the growth is 110% with T-47D breast; 104% in the assay with MDA-MB-435 melanoma; 105% in the assay on SW-620 colon; 101% in the assay with HCT-116 colon; 112% in the assay with HCC-2998 colon; 113% in the assay on KM12 colon.
`O=C(O)c1cccc([N+](=O)[O-])c1/C=C/c1ccccc1`: the growth was 95.2% in the assay with T-47D breast; 105% in the assay with MDA-MB-435 melanoma; 96.7% with SW-620 colon; 95.5% with MCF7 breast; 94.3% with HCT-116 colon; 103% in the assay with HCC-2998 colon. Besides, the growth in the assay on KM12 colon is 99.8%.
Regarding `CCCCCCc1nc2c(c(C)nn2-c2ccccc2)c2c1CCCCC2`, the growth with T-47D breast was 92.2%; in the assay with MDA-MB-435 melanoma, 116%; with SW-620 colon it was 101%; in the assay on MCF7 breast it was 107%; in the assay with HCC-2998 colon it was 106%; in the assay on KM12 colon, 108%.
Consider `Cc1ccc(C2=NN(c3ccc(S(N)(=O)=O)cc3)C(c3cn(-c4ccccc4)nc3-c3ccccc3)C2)cc1` (stereo not drawn), for which the growth in the assay on T-47D breast was 83.7%; in the assay with MDA-MB-435 melanoma, 62.7%; in the assay on SW-620 colon, 86.5%; in the assay on MCF7 breast, 55.9%; in the assay with HCT-116 colon, 83.9%; in the assay with HCC-2998 colon it was 118%. Moreover, in the assay on KM12 colon, the growth was 41.1%.
Regarding `CC(=O)Nc1ccc(S(=O)(=O)N2C(=O)CCC2C(=O)Nc2ccc(Br)cc2)cc1` (stereo not drawn), the growth in the assay on T-47D breast was 1.46% (active); in the assay on MDA-MB-435 melanoma, 27.6%; with SW-620 colon, 38.2%; in the assay with MCF7 breast it was 9.58% (active); in the assay with HCT-116 colon, 19.5%; in the assay on HCC-2998 colon, 49.4%. Moreover, in the assay on KM12 colon, the growth is 23.1%.
`O=c1cc(C2NCCc3c2[nH]c2ccccc32)c2c(ccc3ccccc32)o1` (stereo not drawn): the growth with T-47D breast was 59.1%; in the assay with MDA-MB-435 melanoma it was 81.7%; with SW-620 colon it was 59.6%; with MCF7 breast, 81.8%; in the assay on HCC-2998 colon, 78.1%; in the assay with KM12 colon it was 63.5%.
Regarding `COc1cccc(NC(=O)Cn2cc3c(=O)oc4ccccc4c3n2)c1`, the growth in the assay with MDA-MB-435 melanoma is 88.1%; in the assay with SW-620 colon, 103%; in the assay with MCF7 breast it was 88.1%; in the assay on HCT-116 colon it was 99.5%; in the assay on HCC-2998 colon, 110%; in the assay on KM12 colon, 100%.
On to `CCOC(=O)c1ccccc1NC(c1ccccc1)c1ccc2cccnc2c1O` (stereo not drawn), for which the growth in the assay on BT-549 breast was 17.9%; in the assay with MDA-MB-435 melanoma, 39.4%; with SW-620 colon it was 37.5%; in the assay on MCF7 breast it was 16.1%; with HCT-116 colon, 27.3%; in the assay on HCC-2998 colon, 51.8%. The growth in the assay with KM12 colon was 29.8%.
For `CCCCCCCCCN1C(=O)/C(=c2\sc3n(c2=O)C2C(NN=3)N(CC)C(=O)N2CC)c2ccccc21` (stereo not drawn), the growth in the assay with BT-549 breast was 82.2%; with SW-620 colon, 30.5%; in the assay on MCF7 breast, 27.9%; with HCT-116 colon, 5.86% (active); in the assay on HCC-2998 colon, 102%; with KM12 colon, 9.43% (active).
Take `FC(F)(F)c1cccc(-n2nnc3cnc(Nc4ccc(N5CCCCC5)cc4)nc32)c1`: the growth in the assay with MDA-MB-435 melanoma was 37.5%; with SW-620 colon it was 35.7%; in the assay on MCF7 breast, 71.2%; with HCT-116 colon, 4.87% (active); with HCC-2998 colon, 88.3%; in the assay on KM12 colon, 65.8%.
On to `CCN(Cc1ccccc1)c1ccc(SC#N)cc1`, for which the growth in the assay on BT-549 breast was 71.5%; with MDA-MB-435 melanoma, 98.6%; in the assay on SW-620 colon it was 83.8%; with MCF7 breast, 75.3%; in the assay on HCT-116 colon, 43.7%; in the assay with HCC-2998 colon, 94.1%. Also, the growth in the assay on KM12 colon is 41.3%.
Regarding `COc1cc2oc(-c3cccc(NC(=O)Nc4ccc5c(c4)OCO5)c3)cc(=O)c2c(OC)c1OC`, the growth in the assay with BT-549 breast was 59.8%; in the assay on SW-620 colon, 57.3%; in the assay on MCF7 breast, 65.1%; in the assay with HCT-116 colon it was 50.2%; with HCC-2998 colon it was 59.2%; with KM12 colon, 48.5%.
Turning to `CCCCCC/C=C\CCCCCCCCOc1ccc(CCOP(=O)(O)OCC[N+](C)(C)C)cc1`, the growth in the assay on BT-549 breast was 91.2%; with MDA-MB-435 melanoma, 100%; in the assay with SW-620 colon, 93.2%; with MCF7 breast, 79.2%; with HCT-116 colon, 50.2%; in the assay on HCC-2998 colon, 89.2%. The growth with KM12 colon is 59.3%.
For the compound `CC[C@H](C)[C@@H]1NC(=O)[C@H]([C@@H](C)O)NC(=O)C(Cc2ccccc2)NC(=O)[C@@H]2CCCN2C(=O)C(C(C)C)NC(=O)C(Cc2ccccc2)NC(=O)CNC(=O)[C@@H]2CCCN2C1=O` (stereo partly drawn), the growth with MDA-MB-435 melanoma was 74%; in the assay with SW-620 colon, 68.3%; with MCF7 breast, 67.4%; in the assay on HCT-116 colon, 18.8%; in the assay on HCC-2998 colon, 88.2%; with KM12 colon, 59.2%.
Take `CCN1C(=O)/C(=c2\sc3n(c2=O)C2C(NN=3)N(CC)C(=S)N2CC)c2ccccc21` (stereo not drawn): the growth was 98.8% in the assay on BT-549 breast; 88.4% in the assay with MDA-MB-435 melanoma; 102% in the assay on SW-620 colon; 82.8% in the assay on MCF7 breast; 103% in the assay on HCT-116 colon; 102% in the assay on KM12 colon.
